FBW7 activator: activators of human E3 ligase FBW7. hit rate 0.13% among 650,000. AID 1259310. Q969H0. normalized activity (activation), % at 26.1 µM. AlphaScreen FBW7–phospho-cyclin E peptide binding, activator screen; in the data active = normalized activity above about 1.9%;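 also: purified mutant Fbw7 with reduced substrate affinity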
Target sequence (Q969H0 whole entry, looked up): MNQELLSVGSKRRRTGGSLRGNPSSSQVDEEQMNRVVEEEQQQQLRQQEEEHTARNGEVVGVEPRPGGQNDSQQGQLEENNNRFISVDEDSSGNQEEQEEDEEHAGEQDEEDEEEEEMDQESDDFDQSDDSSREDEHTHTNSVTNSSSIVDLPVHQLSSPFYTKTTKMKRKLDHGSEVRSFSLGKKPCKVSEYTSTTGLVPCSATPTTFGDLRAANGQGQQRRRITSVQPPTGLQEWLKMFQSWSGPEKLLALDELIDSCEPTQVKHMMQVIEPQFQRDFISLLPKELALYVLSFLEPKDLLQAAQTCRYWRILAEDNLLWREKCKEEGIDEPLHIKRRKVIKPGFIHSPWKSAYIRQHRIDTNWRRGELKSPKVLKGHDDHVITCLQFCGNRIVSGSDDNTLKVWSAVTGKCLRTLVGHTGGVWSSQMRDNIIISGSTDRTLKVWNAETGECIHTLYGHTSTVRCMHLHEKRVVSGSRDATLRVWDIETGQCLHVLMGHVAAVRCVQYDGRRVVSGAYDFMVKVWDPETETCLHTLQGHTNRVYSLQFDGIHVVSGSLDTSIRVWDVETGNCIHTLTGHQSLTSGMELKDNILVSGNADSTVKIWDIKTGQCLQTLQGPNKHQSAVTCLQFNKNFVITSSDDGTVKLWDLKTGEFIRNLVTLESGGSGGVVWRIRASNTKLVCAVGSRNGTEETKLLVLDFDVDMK
GPR151 ag: activates the human receptor GPR151; PathHunter beta-arrestin GPR151 cells, luminescence; activation, % at 11.2 µM; hit rate 1% among 650,000; in the data active = activation above about 4.9%;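 also: 0% = median of compound wells and 100% = cells with positive control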
TEAD-YAP inh: TEAD-YAP interaction inhibition; HEK-TIYL cells, TEAD-Gal4/YAP UAS-luciferase luminescence; inhibition, % at 9.12 µM; hit rate 1.4% among 640,000; in the data active = inhibition above about 32%;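 also: 0% = median of test compound wells and 100% = reference inhibitor wells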
MITF inh: inhibitors of human MITF | inhibition, % at 2.6 µM | AlphaScreen MITF homodimerization, bead proximity signal | O75030 | hit rate 0.91% among 650,000 | AID 1259374; in the data active = inhibition above about 50%;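 also: 0% = vehicle wells with protein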
Starred values were filed as active, the others as inactive. Rows were chosen to be rich in hits. Some 3.4% of all compounds tested hit in one or more screens of this group.

SMILES | FBW7 activator | GPR151 ag | TEAD-YAP inh | MITF inh
CC1CCN(Cc2cc([N+](=O)[O-])c(O)c3ncccc23)CC1 | -1 | -1 | -5 | 42
O=C1CCCC2=C1C(c1cc(Br)ccc1O)C1C(=O)c3ccccc3C1=N2 (stereo not drawn) | 0 | 3 | 50* | 16
Cc1ccc(C)c(NC(=O)C(C)N2Cc3ccccc3C2=O)c1 (stereo not drawn) | 0 | 0 | -5 | -10
O=C(c1coc(=O)c2ccccc12)N1CCN(c2ccccc2F)CC1 | 0 | 1 | 8 | -3
C/C=C/COC(=O)C1=C(C)NC(=O)NC1c1ccccc1Cl (stereo not drawn) | 1 | 1 | 47* | -2
CCN(CC)C(=O)c1cn(CCC#N)nc1-c1ccc(F)cc1 | 2.1* | -1 | -4 | 10
CC[n+]1ccc(/C=C/c2ccc(OC)c(OC)c2OC)cc1 | 0 | 1 | -4 | -4
O=C(/C=C/c1ccc(F)cc1)Nc1cc([N+](=O)[O-])ccc1F | 0 | 0 | 53* | 3
Cc1cc(/C=N\Nc2ccc([N+](=O)[O-])cn2)c(C)n1-c1ccccc1F | 0 | 0 | -57 | -11
COC1C(O)CC(OC2CC(Oc3cc4cc5c(c(O)c4c(O)c3C)C(=O)[C@@H](OC3CC(OC4CC(OC6CC(C)(O)C(C)C(C)O6)C(O)C(C)O4)C(O)C(C)O3)[C@H]([C@H](OC)C(=O)[C@@H](O)[C@@H](C)O)C5)OC(C)C2OC(C)=O)OC1C (stereo partly drawn) | 0 | -1 | 96* | 3
COc1ccc(-c2cc(Nc3cc(OC)c(OC)c(OC)c3)nc(N)n2)cc1 | 0 | 2 | 41* | -17
Cc1cc(-n2c(C)cc3ccccc32)n2nc(C)nc2n1 | 0 | 0 | 1 | -2
CC(=O)N/C(=N\c1nc(C)cc(C)n1)Nc1cccc(C)c1 | 1 | 0 | 3 | 13
COc1cc(C(=O)O)c(-n2c(C)ccc2C)cc1OC | -1 | -1 | 0 | 72*
O=C(Nc1nnc(N2CCCC2)s1)Nc1ccccc1F | 0 | 0 | -74 | -3
CN(C)c1ccc(-c2ccc(OC3CCNCC3)cc2)cn1 | 0 | -2 | 57* | 10
Cc1ccc(-c2c(Nc3ccccc3C)c(=O)c2=O)cc1 | 0 | 3 | 49* | 0
Cc1nn(C(C)C(=O)O)c(=O)c2cc3ccsc3n12 (stereo not drawn) | 0 | 1 | -10 | -3
Cc1ccc(NC(=O)NC(=O)N(C)S(C)(=O)=O)cc1 | 0 | 1 | -11 | -7
CC(C)Cc1nnc2sc(NC(=O)C(C)C)nn12 | 0 | -1 | 0 | 3
CN1CCCN(Cc2ccc(Cl)c(Cl)c2)CC1 | 0 | 0 | 9 | 32
COc1ccc(NC(=O)c2cnc(N3CCN(c4ncccn4)CC3)c3ccccc23)c(OC)c1 | 0 | 2 | 50* | 12
CCN(CC)S(=O)(=O)c1cccc(C(=O)N/N=C/c2cccc(O)c2O)c1 | -1 | 1 | 5 | 71*
COc1ccccc1/C=N/Nc1nc(-c2ccccc2)cc(=O)[nH]1 | 0 | -1 | 50* | 1
O=C(NCc1ccccc1)C(c1ccccc1)N(Cc1cccnc1)C(=O)c1csnn1 (stereo not drawn) | 6.9* | 1 | -4 | 21
SMILES | FBW7 activator | GPR151 ag | TEAD-YAP inh | MITF inh
CCc1ccccc1S(=O)(=O)Cc1ccc(C(=O)NC2CCCC2)o1 | 1 | 3 | 8 | 14
O=C(Cc1c[nH]c2ccccc12)Nc1nc2ccccc2s1 | 0 | 2 | -18 | 1
Cc1cc(C(=O)COC(=O)c2cccc(NS(C)(=O)=O)c2)c(C)n1-c1ccccc1 | 0 | -1 | 25 | 8
CCCOc1ccccc1C1C2=C(CCCC2=O)N(C)C2=C1C(=O)CCC2 | 3.0* | 0 | 8 | 3
CCCN1Cc2cccc(C(=O)Nc3ccc4c(C)cc(=O)oc4c3)c2C1=O | 0 | 0 | 7 | -9
CCOC(=O)C1CCN(c2c(NCc3ccc(OC)cc3)c(=O)c2=O)CC1 | 0 | 0 | 58* | -10
Cc1ccc(N2C(=O)CC(Sc3nc(C)cc(C(F)(F)F)c3C#N)C2=O)cc1 (stereo not drawn) | 0 | -3 | -10 | 18
CC1CCCN(c2ncnc3c2cnn3-c2ccc(Cl)cc2)C1 (stereo not drawn) | 0 | 1 | 94* | -8
CC1(C)Cc2ccccc2C2=C(C(=O)N3CCCCCC3)C(=O)C(=O)N21 | 0 | 1 | 8 | 12
CN1/C(=C/C(=O)C2CCC2)Sc2ccccc21 | 0 | -4 | -35 | 9
COc1ccc(OC)c(NS(=O)(=O)c2ccc(SC)cc2)c1 | 0 | 1 | 52* | 16
O=C(Oc1c(Br)cc(Cl)c2cccnc12)N1CCCCC1 | 0 | 0 | -11 | -12
O=C(CN1C(=O)CCSc2ccccc21)N1CCc2ccccc21 | 0 | 0 | -3 | 10
COc1ccc(-c2nc(NCc3nc4ccccc4[nH]3)c3ncn(C(C)C)c3n2)cc1 | 0 | 0 | 71* | 0
CCN(CC)C(=O)CN1CCN(c2ccc(Cl)cc2)CC1 | 0 | 1 | 4 | -2
COC(=O)c1ccc2nc(-c3ccc(F)cc3)cn2c1 | 0 | -9 | 42* | 3
N#Cc1c(NC(=O)c2nn3c(C(F)(F)F)cc(-c4ccc(Br)cc4)nc3c2Cl)sc2c1CCCC2 | 0 | 2 | 6 | 1
CCC(=O)Nc1ccccc1N1CCCC1 | 0 | 2 | 5 | 4
CSc1nnc(NC(=O)c2ccc(C)cc2)s1 | 0 | -6 | 76* | 0
Cc1ccc(CN(C)CCc2ccccn2)cc1 | 0 | 0 | -1 | 35
COc1ccc(-c2nc(Nc3ccc(NC(C)=O)cc3)c3ncn(-c4ccsc4)c3n2)cn1 | 0 | 3 | 51* | 9
Fc1ccc(CSc2nnnn2-c2ccc3c(c2)OCO3)c(Cl)c1 | 0 | 0 | 51* | 2
O=S(=O)(Nc1cccc2cn[nH]c12)c1ccc(F)cc1 | 0 | -1 | 4 | -21
COc1ccc(-c2cnc(SCC(=O)Nc3cccc(F)c3)n2C)cc1 | 0 | -1 | 33* | 8
O=C(O)C1Nc2ccc(OC(F)(F)F)cc2C2C=CCC12 (stereo not drawn) | 0 | 0 | 1 | 75*
SMILES | FBW7 activator | GPR151 ag | TEAD-YAP inh | MITF inh
CNC(=O)OCc1ccc(-c2ccc(C)cc2)o1 | -1 | 0 | -26 | 1
COc1cc(C)c(/C=C2/C(=O)NC(=O)N(Cc3ccco3)C2=O)cc1C | 0 | 2 | -7 | 52*
OCCNCc1ccccc1C(F)(F)F | 0 | -1 | -4 | -10
Cc1cccc(-n2ncc3c(N4CCCCCC4)ncnc32)c1 | 0 | -5 | 74* | -4
CN1CCCN(C(=O)c2ccccc2I)CC1 | 0 | 1 | -1 | 8
CC(=O)N1CCc2cc(Br)cc(S(=O)(=O)N3CCN(c4cccc(C)c4C)CC3)c21 | 1 | 1 | -12 | 18
O=c1[nH]c2ccccc2c(=O)n1CCOCc1ccccc1Cl | 0 | 2 | 6 | -3
CCOC(=O)c1ccc(NC(=O)c2ccccc2OCC)cc1 | 0 | 0 | 1 | -1
c1ccc(Nc2nc(Nc3ccc(N4CCOCC4)cc3)c3ncn(-c4ccsc4)c3n2)cc1 | 0 | 3 | 39* | 6

Assay outcomes from PubChem.
